Assay results taken from PubChem BioAssay (EPA / NIEHS).
Activity calls are given as the source filed them. How the source made its calls: active means hit-call score of the fitted dose curve at least 0.9, where 1 is the maximum; inactive means score below 0.9.

biological target: Paired box protein Pax-6 (Homo sapiens) (UniProt P26367); test: ATG_Pax6_CIS: Attagene CIS-FACTORIAL HepG2 Assay for human Paired Box 6 (PAX6) (AID 2282956); conditions: HepG2 CIS-FACTORIAL PAX6 reporter transcription, RNA readout; actives raise or lower the signal
Sequence (P26367 whole entry, looked up): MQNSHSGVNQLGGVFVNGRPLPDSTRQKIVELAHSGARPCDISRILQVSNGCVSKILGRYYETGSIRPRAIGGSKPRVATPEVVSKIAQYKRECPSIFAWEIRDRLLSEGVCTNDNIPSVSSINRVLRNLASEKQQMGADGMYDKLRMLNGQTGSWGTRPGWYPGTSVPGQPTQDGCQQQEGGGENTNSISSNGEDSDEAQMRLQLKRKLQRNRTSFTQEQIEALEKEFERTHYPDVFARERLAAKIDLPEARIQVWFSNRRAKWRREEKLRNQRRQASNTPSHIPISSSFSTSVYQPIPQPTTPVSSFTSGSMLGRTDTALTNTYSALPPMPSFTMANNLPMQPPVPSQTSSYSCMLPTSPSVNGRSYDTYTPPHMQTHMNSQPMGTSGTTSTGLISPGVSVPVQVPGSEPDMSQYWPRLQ
Method: ATG_CIS is a cell-based, multiplexed-readout assay that uses HepG2, a human liver cell line, with measurements taken at 24 hours after chemical dosing in a 24-well plate.ATG_Pax6_CIS is one of 52 assay component(s) measured or calculated from the ATG_CIS assay. It is designed to make measurements of mRNA induction, a form of inducible reporter, as detected with fluorescence intensity signals by Reverse transcription polymerase chain reaction (RT-PCR) and Capillary electrophoresis technology.Data from the assay component ATG_Pax6_CIS was analyzed into 1 assay endpoint. This assay endpoint, ATG_Pax6_CIS, was analyzed with bidirectional fitting relative to DMSO as the negative control and baseline of activity. Using a type of inducible reporter, measures of mRNA for gain or loss-of-signal activity can be used to understand the reporter gene at the transcription factor-level as they relate to the gene PAX6. Furthermore, this assay endpoint can be referred to as a primary readout, because this assay has produced multiple assay endpoints where this one serves a reporter gene function. To generalize the intended target to other relatable targets, this assay endpoint is annotated to the dna binding intended target family, where the subfamily is paired box protein.
Human liver HepG2 cells are transiently transfected with multiple reporter transcription units (MRTUs) in 6-well plates using FuGene 6 reagent (Roche; 3 ml FuGene/1 mg DNA). The MRTU constructs are regulated by a cis-regulating element (promoter). […] A major difference between the CIS and TRANS system is that in CIS activities of endogenous TFs are measured, whereas the TRANS assay evaluates changes in activities of exogenous, chimeric NR-Gal4 proteins. […] At the end of 24 hour incubation, total RNA was isolated using TriZol reagent (Invitrogen). The isolated RNA is then reverse-transcribed using oligo(dT) primer and Mo-MLV reverse transcriptase (Invitrogen) with DNAse I (Ambion) treatment for 30 min. The one-tenth of the produced cDNA was amplified by PCR using Taq DNA polymerase (Invitrogen) and two reporter sequence-specific primers. The PCR products were fluorescently labeled by primer extension with 6-arboxyfluorescein (6-FAM) 5'-labeled reporter sequence-specific primer (2 min at 95 C, 20 s at 68 C and 10 min at 72 C) and these products were digested with 5U of HpaI (New England Biolabs) for 2h at 37 C. The fragments were purified using Qiaquick PCR columns (Qiagen), analyzed on an ABI 3130xL genetic analyzer (Applied Biosystems) with peak positions identified by using a set of X-rhodamine (ROX)-labeled MapMarker1000 molecular weight standards (BioVentures). The raw capillary electrophoresis data was processed using Attagraph software (Attagene).

SMILES	outcome	AC50
Nc1c(Oc2ccccc2)cc(O)c2c1C(=O)c1ccccc1C2=O	inactive	–
CCOP(=S)(OCC)OP(=S)(OCC)OCC	inactive	–
COC(F)(C(F)(F)C(F)(F)F)C(F)(C(F)(F)F)C(F)(F)F (stereo not given)	inactive	–
CCCCCCCCCCCCBr	inactive	–
O=[N+]([O-])c1cc([As](=O)(O)O)ccc1O	inactive	–
O=S1OC[C@@H]2[C@H](CO1)[C@]1(Cl)C(Cl)=C(Cl)[C@@]2(Cl)C1(Cl)Cl (stereo not given in full)	inactive	–
C[C@H]1C(=O)O[C@@H]2CCN3CC=C(COC(=O)[C@](C)(O)[C@]1(C)O)[C@H]23	inactive	–
C=CC(=O)[O][Sn]([CH2]CCC)([CH2]CCC)[CH2]CCC	–	0.52 µM (active)
Cc1ccc(CCl)cc1	inactive	–
Cc1cc(C)cc(C)c1	inactive	–
CC(C)CP(=S)(S)CC(C)C	inactive	–
O=[N+]([O-])c1ccc(Cl)c([N+](=O)[O-])c1	inactive	–
Cl[C@H]1OCCO[C@@H]1Cl	inactive	–
C#CCO	inactive	–
CCOP(=S)(OCC)SCS(=O)(=O)C(C)(C)C	inactive	–
CN(C1CCCCC1)C1CCCCC1	inactive	–
CCCCCCCCCCCCN(C)C	inactive	–
NNCCO	inactive	–
CC(C)(C#N)N=NC(C)(C)C#N	inactive	–
c1ccc2sc(SNC3CCCCC3)nc2c1	–	154 µM (active)

SMILES	outcome	AC50
O=C(N[C@H]1CN2CCC1CC2)c1ccc2c(c1)OCCO2	inactive	–
O=C(Cc1ccccc1)OCCc1ccccc1	inactive	–
C=CC(F)(C(F)(F)F)C(F)(F)C(F)(F)F (stereo not given)	inactive	–
CCOP(=S)(OCC)Oc1ccc(Cl)cc1Cl	inactive	–
CNC(=O)O/N=C/C(C)(C)S(C)(=O)=O	inactive	–
Clc1ccc(C(Cl)(Cl)Cl)cn1	inactive	–
O=S(=O)(Oc1ccc(Cl)cc1)c1ccc(Cl)cc1	inactive	–
O=c1[nH]c2ccccc2n1C1CCN(CCCC(c2ccc(F)cc2)c2ccc(F)cc2)CC1	inactive	–
CC(C)CC(C)(c1ccc(O)cc1)c1ccc(O)cc1	–	17.2 µM (active)
CCOP(=S)(OCC)SCSc1cc(Cl)ccc1Cl	inactive	–
CCNc1nc(NCC)nc(SC)n1	inactive	–
Cc1cc(Cl)ccc1N	inactive	–
CCOP(=O)(OCC)SCCSCC	inactive	–
Clc1cnc(Oc2ccc(Oc3ncc(Cl)cc3Cl)cc2)c(Cl)c1	inactive	–
O=C1C=CC(=O)c2ccccc21	inactive	–
O=C(O)COc1cc(Cl)c(Cl)cc1Cl	inactive	–
Nc1ccc(-c2ccccc2)cc1	inactive	–
ClCc1ccccc1Cl	–	100 µM (active)
C#C[C@]1(O)CC[C@H]2[C@@H]3CCC4=CC(=O)CC[C@]4(C)[C@H]3CC[C@@]21C	inactive	–
N#CS	inactive	–
